Screening results: PubChem BioAssay, several laboratories
Shown are actives, neighbours in structure and some others; about 5.9% of the full set was active somewhere.
ABHD5 PLIN5 PPI: ABHD5-PLIN5 protein interaction inhibition; Q00G26+Q8WTS1; Split G. princeps luciferase complementation, luminescence, 4 h; inhibition, % at 4 µM; 360,000 compounds, 0.78% hits; AID 602281;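 active means inhibition above the mean inhibition across every tested compound plus 3 SD, cut at about 22% in these data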;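 further: 0% = DMSO only wells and the 100% control is not disclosed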
Target sequence (Q00G26 whole entry, looked up): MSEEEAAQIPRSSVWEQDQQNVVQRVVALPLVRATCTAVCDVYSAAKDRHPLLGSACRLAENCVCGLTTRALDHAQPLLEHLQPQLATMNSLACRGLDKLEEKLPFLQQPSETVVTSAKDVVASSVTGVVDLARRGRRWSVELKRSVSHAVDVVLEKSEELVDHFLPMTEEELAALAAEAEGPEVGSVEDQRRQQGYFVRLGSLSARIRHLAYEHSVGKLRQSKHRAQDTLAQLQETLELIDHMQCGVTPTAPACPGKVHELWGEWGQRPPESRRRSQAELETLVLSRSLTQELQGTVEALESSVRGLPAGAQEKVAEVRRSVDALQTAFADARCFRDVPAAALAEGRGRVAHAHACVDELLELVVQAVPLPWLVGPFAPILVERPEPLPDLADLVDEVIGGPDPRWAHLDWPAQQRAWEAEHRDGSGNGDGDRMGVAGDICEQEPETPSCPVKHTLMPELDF
Target sequence (Q8WTS1 whole entry, looked up): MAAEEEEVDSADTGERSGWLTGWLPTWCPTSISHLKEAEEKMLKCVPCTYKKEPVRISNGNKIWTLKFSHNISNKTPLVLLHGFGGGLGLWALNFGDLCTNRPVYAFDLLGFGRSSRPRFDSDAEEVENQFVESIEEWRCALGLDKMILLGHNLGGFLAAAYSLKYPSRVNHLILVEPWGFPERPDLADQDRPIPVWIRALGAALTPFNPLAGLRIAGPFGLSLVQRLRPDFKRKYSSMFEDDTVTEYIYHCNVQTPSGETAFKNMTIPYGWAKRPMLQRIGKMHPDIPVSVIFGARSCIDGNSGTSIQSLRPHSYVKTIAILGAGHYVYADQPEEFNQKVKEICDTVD
rCAG RNA binder: binds r(CAG) RNA repeats; 370,000 compounds, 1.3% hits; r(CAG) RNA repeat, TO-PRO-1 dye displacement fluorescence; inhibition, % at 3 µM;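 active means inhibition above the plate cutoff, the mean of all test compounds on that plate plus 3 SD, cut at about 35% in these data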;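 further: 0% = DMSO alone and 100% = 100 µM mitoxantrone as full dye displacement; higher means more dye released from RNA so lower well fluorescence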
ALR inh: blocks human ALR sulfhydryl oxidase activity | 290,000 compounds, 3.8% hits | inhibition, % (concentration not given with the values) | P55789 | AID 485317 | purified ALR, DTT oxidation, H2O2 HRP-luminol luminescence;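 active means mean replicate inhibition above about 79%, with every replicate also reaching it, limit read from the data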
PRMT1 FP inh: inhibitors of human PRMT1; Q99873; recombinant PRMT1, activity-based probe fluorescence polarization; inhibition, % at 2.79 µM; 370,000 compounds, 1.3% hits; AID 652257;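 active means inhibition above about 21% made by adding two undisclosed values, limit read from the data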
Rtt109 Vps75: blocks Candida albicans Rtt109/Vps75 acetyltransferase activity; Q5AAJ8; purified Rtt109/Vps75, ThioGlo CoA-SH fluorescence, 4 h; inhibition, % at 34.9 µM; 330,000 compounds, 0.16% hits; AID 540336;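 active means inhibition of at least 50% in every replicate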
LANA-H2B inh: blocks KSHV LANA binding to histone H2A/H2B; AID 2629; inhibition, % (no concentration beside the values); cell-free LANA-H2A/H2B peptide, fluorescence polarization; Q9QR71; 320,000 compounds, 0.6% hits; in the data active means inhibition mostly above about 10%, no sharp cut-off; inactive means mostly below about 6.7%
* hit, by the source's call; ! = not active in a repeat.

Results for CCCCn1nnnc1C1(C)CCC(=O)N1CC1CCCCC1 (stereo not given) ?
ABHD5 PLIN5 PPI: -3.8; rCAG RNA binder: -1.0; PRMT1 FP inh: -2.0

How did CCC1OC(C(C)C)Cc2[nH][nH]c(=O)c21 (stereo not given) do in these assays?
ABHD5 PLIN5 PPI: -4.3; rCAG RNA binder: 0.0; PRMT1 FP inh: -2.4

How did COc1cccc(C(=O)N[C@@H](Cc2cccnc2)C(=O)N2CCC[C@H]2C(=O)NC2CCCC2)c1 do in these assays?
rCAG RNA binder: -0.3; PRMT1 FP inh: -2.3

Results for Cc1cccc(C)c1NC(=O)CN(C)C(=O)c1ccc2c(=O)n3c(nc2c1)CCC3 ?
ABHD5 PLIN5 PPI: 7.7; rCAG RNA binder: -1.5; ALR inh: -12.3; PRMT1 FP inh: 3.4; Rtt109 Vps75: -3.5; LANA-H2B inh: 15.1*

What do the screens show for `Cc1nnc(N2CCN(Cc3ccccc3)CC2)[nH]c1=O`?
ABHD5 PLIN5 PPI: -2.8; rCAG RNA binder: 2.1; ALR inh: 99.3*; PRMT1 FP inh: -4.9; Rtt109 Vps75: -9.0; LANA-H2B inh: 1.7

Results for O=C(O)c1cccc(COc2ccc3c(c2)CCC3)c1 ?
ABHD5 PLIN5 PPI: 1.9; rCAG RNA binder: 6.6; ALR inh: 90.7*; PRMT1 FP inh: 4.5; Rtt109 Vps75: -1.1; LANA-H2B inh: 2.7

How did CC(C)(C)c1ccc(S(=O)(=O)N2CCC(C(=O)NCCC3=CCCCC3)CC2)cc1 do in these assays?
rCAG RNA binder: 2.2; PRMT1 FP inh: -1.2

How did C[C@@H]1C=C(C(=O)NCc2nc3ccccc3[nH]2)O[C@H](OCc2ccc(CO)cc2)C1 do in these assays?
ABHD5 PLIN5 PPI: 2.0; rCAG RNA binder: -4.3; PRMT1 FP inh: 1.1; Rtt109 Vps75: 0.5; LANA-H2B inh: 1.7

What do the screens show for `COC(=O)c1ccccc1NC(=O)c1ccc2c(c1)OCCO2`?
ABHD5 PLIN5 PPI: -3.5; rCAG RNA binder: -3.3; ALR inh: 10.2; PRMT1 FP inh: 0.5; Rtt109 Vps75: -2.0; LANA-H2B inh: -6.2

How did CCOc1ccc(CNc2ccc3c(c2)nc(C)n3C)cc1 do in these assays?
ABHD5 PLIN5 PPI: -5.8; rCAG RNA binder: 15.4; ALR inh: 95.9*; PRMT1 FP inh: 2.7; Rtt109 Vps75: 11.8; LANA-H2B inh: -4.6

What do the screens show for `Cc1ccc(C2(C)NC(=O)N(CC(=O)N(Cc3ccccc3)C(C)(C)C)C2=O)cc1` (stereo not given)?
ABHD5 PLIN5 PPI: 0.3; rCAG RNA binder: -7.2; PRMT1 FP inh: -0.7; Rtt109 Vps75: 6.2; LANA-H2B inh: 17.4*

What do the screens show for `O=C(O)c1ccc(N/N=C2/CCSc3ccc(F)cc32)cc1`?
ABHD5 PLIN5 PPI: -10.8; rCAG RNA binder: 19.9; ALR inh: 98.3*; PRMT1 FP inh: 1.9; Rtt109 Vps75: 9.5; LANA-H2B inh: 1.0

What do the screens show for `CCCCCN1CCCCC(NC(=O)c2ccc(F)cc2)C1=O` (stereo not given)?
rCAG RNA binder: -1.3; PRMT1 FP inh: 4.2

Results for Cc1cccc(Nc2c(-c3ccc(O)cc3)nc3ncccn23)c1 ?
ABHD5 PLIN5 PPI: 4.6; rCAG RNA binder: -2.5; ALR inh: 22.8; PRMT1 FP inh: 0.8; LANA-H2B inh: -1.8

What do the screens show for `CCCC1CCC2(CC1)CCC2OC(=S)Nc1ccc(Br)cc1` (stereo not given)?
PRMT1 FP inh: -1.4

How did Oc1c(Br)cc(Br)cc1CNc1ccc(F)cc1 do in these assays?
ABHD5 PLIN5 PPI: -5.3; rCAG RNA binder: 18.0; ALR inh: 97.6*; PRMT1 FP inh: 3.4; Rtt109 Vps75: 10.4; LANA-H2B inh: 1.4

What do the screens show for `COCCCn1c(CCC(=O)O)ccc1-c1cccs1`?
ABHD5 PLIN5 PPI: -3.6; rCAG RNA binder: 5.6; ALR inh: 98.2*; PRMT1 FP inh: 3.3; Rtt109 Vps75: -176.3; LANA-H2B inh: -1.6

What do the screens show for `CN1[C@H](Cc2ccccc2)COc2cc(N3CCSCC3)ccc2S1(=O)=O`?
rCAG RNA binder: 4.5; PRMT1 FP inh: 2.1

How did CCCCCCN(C(=O)CCCN1C(=O)NC(c2ccc([N+](=O)[O-])cc2)C(C(=O)OCc2ccccc2)=C1C)C(C)C(=O)NCCCC (stereo not given) do in these assays?
ABHD5 PLIN5 PPI: 3.4; Rtt109 Vps75: -4.5

How did Nc1ccc2nc(-c3ccccn3)[nH]c2c1 do in these assays?
ABHD5 PLIN5 PPI: 1.5; rCAG RNA binder: 9.2; PRMT1 FP inh: -0.8; Rtt109 Vps75: -3.4; LANA-H2B inh: -16.5

What do the screens show for `CCC(CC)C(=O)NCc1ccc2c(c1)cc(C)n2C`?
ABHD5 PLIN5 PPI: 1.6; rCAG RNA binder: 0.2; ALR inh: -5.9; PRMT1 FP inh: 5.8; Rtt109 Vps75: 1.3; LANA-H2B inh: 3.0

What do the screens show for `O=C(Nc1cccc(S(=O)(=O)N2CCCC2)c1)[C@@H]1O[C@H](CO)[C@@H](O)[C@H]1O`?
ABHD5 PLIN5 PPI: 6.1; rCAG RNA binder: 0.7; PRMT1 FP inh: -0.6

Results for Cc1cccc2c1CCC1CN(Cc3ccccc3)S(=O)(=O)N21 (stereo not given) ?
PRMT1 FP inh: -0.9

What do the screens show for `COc1ccccc1C(=O)NCCC(=O)N1CCN(c2ccccc2O)CC1`?
ABHD5 PLIN5 PPI: -2.5; rCAG RNA binder: 6.7; ALR inh: 90.8*; PRMT1 FP inh: 1.3; Rtt109 Vps75: 0.1; LANA-H2B inh: 0.8

Results for CN1CCc2cccc3c2C1Cc1ccc(O)c(O)c1-3 (stereo not given) ?
ABHD5 PLIN5 PPI: -5.0; rCAG RNA binder: 3.1; ALR inh: 98.1*; PRMT1 FP inh: 47.4*; Rtt109 Vps75: 1.1; LANA-H2B inh: 6.0

What do the screens show for `O=C(CC1C[C@H](C(=O)N2CCOCC2)[C@@]2(CCC3CCCC3)c3[nH]c4ccccc4c3CCN2C1=O)NCCc1ccccn1` (stereo not given in full)?
ABHD5 PLIN5 PPI: 1.0; rCAG RNA binder: 1.5; ALR inh: -1.5; PRMT1 FP inh: -3.0; Rtt109 Vps75: 0.3; LANA-H2B inh: 104.9*

How did CCc1c(O)nc(SCC(=O)N2CCOCC2)n(-c2ccccc2)c1=O do in these assays?
ABHD5 PLIN5 PPI: -23.0; rCAG RNA binder: 2.5; ALR inh: 96.1*; PRMT1 FP inh: 16.0; Rtt109 Vps75: -327.9; LANA-H2B inh: -1.8

What do the screens show for `COc1ccc(OC)c(NC(=O)COC(=O)CCNc2ccccc2OC)c1`?
ABHD5 PLIN5 PPI: 2.4; rCAG RNA binder: 5.6; ALR inh: 98.1*; PRMT1 FP inh: 5.0; Rtt109 Vps75: 5.2; LANA-H2B inh: -0.2

Results for CCc1c(C)sc(NC(=O)c2ccco2)c1C(=O)N1CCCCC1 ?
ABHD5 PLIN5 PPI: -15.9; rCAG RNA binder: 2.6; ALR inh: 80.7*; PRMT1 FP inh: 3.8; Rtt109 Vps75: 6.8; LANA-H2B inh: 6.7

How did CN=c1scc(-c2cccs2)n1/N=C/c1ccccc1O do in these assays?
ABHD5 PLIN5 PPI: -7.0; rCAG RNA binder: 5.2; ALR inh: 87.1*; PRMT1 FP inh: -1.6; Rtt109 Vps75: -6.2; LANA-H2B inh: 0.1
